In PMC13494018:

B1: d1r7_design_ppi_393_dldesign_0_cycle1_af2pred (protein)
chain: EKLHPQAVAALKAQARNAAKLDPETMKKMAENVAKLVTLLSPAKAKEAEKVKELLLKAAEAKKKGAGEETLKALVEEAAKVIAE
B2: d1r6_design_ppi_2_dldesign_0_cycle1_af2pred (protein)
chain: EQYFTDRDIAAAEAAAAKYAALAADPEARAYAARFREAAALIRDPATRAEGIDLLAATEAAAAAHAKALAA
B3: d1r7_design_ppi_3_dldesign_0_cycle1_af2pred (protein)
chain: AAEAAALYEATRAAAEALARVDPALAAEAARLRGQALRYYSLTFVDPAAGRAGVAAVLAEAKRLLAAARARA
B4: d1r7_design_ppi_420_dldesign_0_cycle1_af2pred (protein)
chain: MTKAEVVAEAIAVAKEAAKIAKANKESPEVQELQKKALDLAFKALASNDAAEAQKYAEKAKEVKKELEKKAKEL
B5: d1r6_design_ppi_17_dldesign_0_cycle0_af2pred (protein)
chain: MDFAASAQAAQRDAERLAERGIASGDAADLRRATEAVEQLLEIVQGLAAQGAAEAGEQLQAAVERTRAALERTRAAAAAAEAAAA
B6: d1r7_design_ppi_304_dldesign_0_cycle0_af2pred (protein)
chain: AAEAAAAAAATARASAAMAAFARRRLEEGAAAGPEALARAVAELEALAAHADPAIGAALRAALAATLAALAAAA
B7: d1r6_design_ppi_671_dldesign_0_cycle1_af2pred (protein)
chain: AVEEALKKAEEAAKELEKVAKELGDKEAKEKAKQVKSLIEFAKVAAEAGDEKTALHAAKQAKELAEKALKEAKAKLEAKKAEEEKLKK
B8: d1r7_design_ppi_29_dldesign_0_cycle1_af2pred (protein)
chain: SAATAVALAQAAITFGRSALAAAERAPPERGAKILEAAAEILTAAAAQAPALAAETQALAAEARERAAELAAAAAA
B9: d1r6_design_ppi_480_dldesign_0_cycle1_af2pred (protein)
chain: AAETQQAADIIIANAEHAKRLAKENPEAGEKLVEVLEESAKWVEAKDPEAGAKAKKAVEEAKKVAEAVKAAREAAKALA
B10: d1r6_design_ppi_906_dldesign_0_cycle0_af2pred (protein)
chain: AAAAQAEVTIKMGEAVIKQGEEWIEHPEYAEHAAKLLEAVADIAKATAKAAAAADAELAKKVEETRKKLEEVREKAKAVAEA
B11: d1r6_design_ppi_905_dldesign_0_cycle0_af2pred (protein)
chain: AAVEAAQEEALRALEEARALAREVLAADPERAARVAARIEEAAELVRDGEKINEGLALLVELAAESPAEVKPALMRAAALAGRAYVLR
B12: d1r6_design_ppi_166_dldesign_0_cycle0_af2pred (protein)
chain: SAVAADGAAALAVAADLMAAGKEYAAAGDLANAARAYQSARALAATMAAAAAAAGDAATAAALAAAAAAAAAAEAEVKA
B13: d1r6_design_ppi_647_dldesign_0_cycle0_af2pred (protein)
chain: SKAELLAYKALAAAAKNALEQVKTGEEAEKAVESLKKMAEALGDEETAKLAEEALKAIKKSKEEGEKKLEEAKKYAEKKAKEAA
B14: d1r7_design_ppi_147_dldesign_0_cycle1_af2pred (protein)
chain: AAAAAKATAKQIAAIAEEAIAKVKAATPEEAKKIAAEANQQIRALAAAAAAAHPEVAAAVAAAATAAIQRVLSTAIEVVSA
B15: d1r7_design_ppi_74_dldesign_0_cycle1_af2pred (protein)
chain: AKEKAEELYKKFSEEINKSLALLGKAGLAAVEDPAKGAELFKKAKAELEEAKKYAKKLEELDPELGKKAKAELKKVQDLYDGTYKANV
B16: d1r6_design_ppi_754_dldesign_0_cycle1_af2pred (protein)
chain: GKEEELLKKAKEYFEEAEKYIKELEEVAAKAGPAAKGLVTFTKNYFERLKAKAEKATPEEALKLAKEAYDFAKDALEAAKTTLAALE
B17: d1r7_design_ppi_24_dldesign_0_cycle0_af2pred (protein)
chain: SELGAILDRASEVSKRAVEVEKKAKEKGLEEALELAREALKEVQAALSLIAKGGDLADAQAKLEEGEKLLEEAEKKLKEE
B18: d1r7_design_ppi_396_dldesign_0_cycle0_af2pred (protein)
chain: SSPVEQAMKVIEKYMKELAKVVGQEKADAAKNLLFGALAKGVHAGVEAAKAELQAAAKEIQKEIKDPEAQKIIQEATKEAIKELE
B19: d1r6_design_ppi_81_dldesign_0_cycle1_af2pred (protein)
chain: AATQQILITAAVMLEERLDELGRAAEVAAMALLYGAAFGSLEKAREKLEELAATLSAEEAARARATFDEAVAAAQAAA
B20: d1r6_design_ppi_725_dldesign_0_cycle0_af2pred (protein)
chain: AELAATHMAGVEALNRARAAAVALVALDPARGAAWLAEADELGRRLNEAAADASRAEELKRITEELEKLAERIAAERDAAAA
B21: d1r7_design_ppi_71_dldesign_0_cycle1_af2pred (protein)
chain: DYAAQQLALTTRAQEVAERAKKAGKELGNPEEAKKIQQLASLAQALAINPATFPQAEKKLEEAEKRAKKLEKKAKE
B22: d1r6_design_ppi_780_dldesign_0_cycle1_af2pred (protein)
chain: NAAATRAFSLAVARQAEETAKQVAGVDPELAKKLKELAKEVRKLAADPATHLQAVEATIEALKAIGEANKKLA
B23: d1r7_design_ppi_446_dldesign_0_cycle1_af2pred (protein)
chain: GEAARNAEEIFADSRERARALAAEYRASGDPADLAIAAELEEALARAEEEGPAGGVRLIILTDGILQARAAAAA
B24: d1r7_design_ppi_322_dldesign_0_cycle0_af2pred (protein)
chain: MTLEDLKRAAKAYLHGLANLAAGLGLEELAKKLREAAANVDDAKALKEGAELAKELAALSTPEAAEFAKLAAEVAKAAAKAVEAA
B25: d1r7_design_ppi_300_dldesign_0_cycle0_af2pred (protein)
chain: MQVMLDAGEYLAKALKATGLEEAKEMAEEVLKAMKEAASLSPEEAESILGELMRKTIAKTGVVGAQAAALAYAHLAELKAA
B26: d1r6_design_ppi_612_dldesign_0_cycle1_af2pred (protein)
chain: GAALEEQAKKIAEEAIEKIKKGAETGSLSPEEILALASKTVAQLSAIAIASKGGVAAGAGAVEVQKVAAEAL
B27: d1r6_design_ppi_250_dldesign_0_cycle0_af2pred (protein)
chain: SAALAAARGAILQAALSLGVERAREAFARVEASDPAEAAALAEALAAEAAARDPAIGARAAAGAAALRAA
B28: d1r6_design_ppi_627_dldesign_0_cycle1_af2pred (protein)
chain: DEVQREIRERVERGRETAKRAAQHPATAPIAAAIRATAERAEAASSDPERALNYAQMTDVAIANGELALAQVAA
B29: d1r6_design_ppi_265_dldesign_0_cycle1_af2pred (protein)
chain: AAAQARALGAVAKQAVLDGKFDEAKQLIEGLVNLAQADPAAAPQAAKEMKEIAKAAEEKAKADPANAAKYKALAKVAAAAAKEAEKAA
B30: d1r6_design_ppi_106_dldesign_0_cycle0_af2pred (protein)
chain: AAISRAMYHHALGLADAANREAHLAAAAALRAALSPEDAARAEAQIAKIEAAAAANQAAAAAARAARAAAA
B31: d1r7_design_ppi_302_dldesign_0_cycle1_af2pred (protein)
chain: SPVAAQAEALRDAAVAVAKTGNPEAAAAAAHAAVAQMNRLALAHPEENATASSEAVATLEEVDRLRAAQRAAAG
B32: d1r7_design_ppi_270_dldesign_0_cycle1_af2pred (protein)
chain: SMEKALEYLEKAKKSLEEGDKAKAAGDKARALGYYQLAAAYAKSAAHLAKDNPELAKEAKELEKEAKAKLAEVRAA
B33: d1r7_design_ppi_241_dldesign_0_cycle0_af2pred (protein)
chain: SELEARGERIKREAEELRRRAEASTDAEEALAYATELVALAAEAAALGDSEAASVAVRAAAAAHAHAQALRA
B34: d1r7_design_ppi_77_dldesign_0_cycle1_af2pred (protein)
chain: SAVEDAANAIWEAAKAMAKAVPEAAATVDKLAREAVRALMLGDYEKAAKIVKEMAKAVAKADPKAAKKAEELAKKTVAKIKAA
B35: d1r6_design_ppi_106_dldesign_0_cycle1_af2pred (protein)
chain: DLISKAVYYYALGIADPANAAEYKAKAQAEIDKLSPEEAAKAKAELEKVTKSQEELAAKSAERAAARAAAA
B36: d1r7_design_ppi_351_dldesign_0_cycle0_af2pred (protein)
chain: EELEEKKKKAIELLKKAKEKAEKIGDTAVAAAAENAIKAIEAGNLEAAISNARLAKAIAAEDPALKEAAELAKKALEELEEAKKLAEA
B37: d1r7_design_ppi_290_dldesign_0_cycle0_af2pred (protein)
chain: SAEAAEAEAAAARELAREMYALTPEEAAERMTALFLESPGRALRAATELVRAEGPAALPLAQAWLRAGVAAAQAA
B38: d1r7_design_ppi_252_dldesign_0_cycle1_af2pred (protein)
chain: VKEEAVALAKEAAALAREAAELLAPDPLLAAQAQRLAERAEELAERAKAASEEEAKELLEEARVLLAQAELLLTIARQR

Biological target: CD276, Q5ZPR3
Sequence (Q5ZPR3 whole entry): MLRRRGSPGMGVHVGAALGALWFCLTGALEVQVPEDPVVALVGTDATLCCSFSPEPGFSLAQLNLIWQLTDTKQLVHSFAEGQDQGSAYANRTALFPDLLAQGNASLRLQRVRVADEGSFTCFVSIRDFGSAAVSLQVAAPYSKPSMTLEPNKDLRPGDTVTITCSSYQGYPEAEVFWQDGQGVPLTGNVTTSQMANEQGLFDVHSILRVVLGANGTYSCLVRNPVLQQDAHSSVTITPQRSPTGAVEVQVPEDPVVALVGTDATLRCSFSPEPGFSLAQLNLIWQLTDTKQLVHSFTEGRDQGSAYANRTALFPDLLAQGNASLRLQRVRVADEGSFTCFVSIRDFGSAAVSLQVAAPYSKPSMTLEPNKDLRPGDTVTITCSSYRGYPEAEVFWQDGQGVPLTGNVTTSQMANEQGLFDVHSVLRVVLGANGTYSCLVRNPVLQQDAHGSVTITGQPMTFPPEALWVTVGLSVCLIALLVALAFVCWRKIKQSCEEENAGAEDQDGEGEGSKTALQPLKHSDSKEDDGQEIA

Binding in a display sort, inactive:
B1 not found
B2 not found
B3 not found
B4 not found
B5 not found
B6 not found
B7 not found
B8 not found
B9 not found
B10 not found
B11 not found
B12 not found
B13 not found
B14 not found
B15 not found
B16 not found
B17 not found
B18 not found
B19 not found
B20 not found
B21 not found
B22 not found
B23 not found
B24 not found
B25 not found
B26 not found
B27 not found
B28 not found
B29 not found
B30 not found
B31 not found
B32 not found
B33 not found
B34 not found
B35 not found
B36 not found
B37 not found
B38 not found
